Drawing on PubChem BioAssay (Tox21), this text covers Potency for 8 molecules.

Inconclusive results are not listed. Active and inactive are the calls of the source. Unless noted, calls come from the whole dose curve; as a rule, active = well fitted curve in the direction sought with a large enough effect in the repeat runs; inconclusive = weak or mixed curves; inactive = no such curve, though single readings can be large; an effect the other way counts as inactive or inconclusive.

The nature of assay [1]: qHTS assay for small molecules that induce genotoxicity in human embryonic kidney cells expressing luciferase-tagged ATAD5 (AID 651632). Note: nearly all actives have a fitted effect of over 15% in size. The essentials:
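Cells were seeded at 2,000 per well, dosed with compound, and incubated 16 hr at 37C in 5% CO2. Luciferase activity was then quantified after a 30 min room-temperature incubation with Amplite.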

Assay [2] is described as follows: qHTS assay for small molecule agonists of the p53 signaling pathway - cell viability (AID 651633; calls by dose curve;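 note: p53RE-bla HCT reporter cells with a stable beta-lactamase p53 reporter; nearly all actives have a fitted effect of over 30% in size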). The essentials:
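Viability counter-read: CellTiter-Glo luminescence (30 min, room temperature) in the same p53RE-bla plates. These plates had been exposed to compounds for 16 h at 37 C.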

Assay [3] can be described thus: qHTS assay for small molecules that induce genotoxicity in human embryonic kidney cells expressing luciferase-tagged ATAD5 - cell viability (AID 651634; calls by dose curve; note: nearly all actives have a fitted effect of over 25% in size). The procedure, abridged:
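Cells (HEK293T, luciferase-tagged ATAD5) are seeded at 2,000 per well, dosed with compound or DMSO vehicle, and incubated 15.5 hr at 37C and 5% CO2. CellTiter-Fluor is added for 30 min before fluorescence is measured.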

Assay [4] in a line: qHTS assay for small molecule disruptors of the mitochondrial membrane potential - cell viability (AID 720634; calls by dose curve;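 note: human HepG2 liver cancer cells; nearly all actives have a fitted effect of over 20% in size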). The essentials:
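Cytotoxicity was measured by ATP quantitation in HepG2 wells that had first been treated with compound for 1 hr and stained with m-MPI dye; CellTiter-Glo incubation was 30 min at room temperature.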

A short description of assay [5]: qHTS assay for small molecule disruptors of the mitochondrial membrane potential (AID 720635). Note: potency is the fitted concentration of half-maximal effect. The procedure, abridged: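 Mitochondrial membrane potential tracked with Mito-MPS dye, red aggregates (ex 540/em 590 nm) against green monomers (ex 490/em 535 nm). Compound treatment 1 hr at 37C, dye 30 min in HepG2.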
Assay [6] can be described thus: qHTS assay to test for compound auto fluorescence at 590 nm (red) in HepG2 cells (AID 720674). The essentials: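 We screened compounds on adherent HepG2 cells, incubating them for an hour at 37 C in 5% CO2 before reading emission at 590 nm under 540 nm excitation; values reflect equivalence to Rose Bengal sodium fluorescence.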
Assay [7] can be described thus: qHTS assay to test for compound auto fluorescence at 535 nm (green) in HepG2 cells (AID 720675).
Assay [8] is described as follows: qHTS assay to test for compound auto fluorescence at 460 nm (blue) in HEK293 cells (AID 720678). The procedure, abridged: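 HEK293 cells (2,000 per well, medium with 10% dialyzed FBS) attached for 4-5 hr at 37C, then received compound and stood overnight at 37C, 5% CO2. Blue fluorescence was read at Ex/Em 405/460 nm and expressed relative to triamterene.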
Assay [9] in a line: qHTS assay to test for compound auto fluorescence at 590 nm (red) in HEK293 cells (AID 720679). The essentials: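 HEK293 cells (2,000/well, medium with 10% dialyzed FBS) attached for 4-5 hr at 37C, received 23 nL compound and were incubated overnight at 37C, 5% CO2. Red fluorescence was then read at 540/590nm Ex/Em, referenced to Rose Bengal sodium.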
A short description of assay [10]: qHTS assay to test for compound auto fluorescence at 535 nm (green) in HEK293 cells (AID 720680).
Assay [11] in a line: qHTS assay to test for compound auto fluorescence at 460 nm (blue) in HEK293 cell free culture (AID 720681). The procedure, abridged: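 Blue fluorescence (Ex 405/Em 460 nm, triamterene-equivalent) was read immediately after pin transfer of compound or DMSO into medium (DMEM, 10% FBS) without cells.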
Assay [12] is described as follows: qHTS assay to test for compound auto fluorescence at 535 nm (green) in HEK293 cell free culture (AID 720682). The essentials:
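No cells present: wells hold DMEM supplemented with 10% FBS, into which compound or vehicle is pinned. Green emission is then recorded (485 nm excitation, 535 nm emission) and scaled to fluorescein.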

A short description of assay [13]: qHTS assay to test for compound auto fluorescence at 590 nm (red) in HEK293 cell free culture (AID 720683). The essentials: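 Red-channel autofluorescence of compounds in culture medium (DMEM, 10% FBS), no cells, measured at 540/590 nm. Rose Bengal sodium is the reference fluorophore for equivalence.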
Assay [14] can be described thus: qHTS assay to test for compound auto fluorescence at 590 nm (red) in HepG2 cell free culture (AID 720684). The procedure, abridged: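 No cells present: MEM + 10% FBS only. Compound pinned in, red label read (540/590 nm). Activity = fluorescence equivalent to Rose Bengal sodium.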
Assay [15] is described as follows: qHTS assay to test for compound auto fluorescence at 460 nm (blue) in HepG2 cell free culture (AID 720685). The essentials: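 Cell-free plates of MEM plus 10% FBS received 23 nL compound or DMSO vehicle; blue-channel (405/460 nm) intensity scored against triamterene as reference fluorophore.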
Assay [16] is described as follows: qHTS assay to test for compound auto fluorescence at 535 nm (green) in HepG2 cell free culture (AID 720686).
Assay [17] can be described thus: qHTS assay to test for compound auto fluorescence at 460 nm (blue) in HepG2 cells (AID 720687). The procedure, abridged: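 Blue-channel autofluorescence (Ex/Em 405/460 nm, triamterene-equivalent) was measured after 1 hr compound exposure at 37 C, 5% CO2. Cells were HepG2, plated overnight at 37 C in MEM plus 10% FBS.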
The target in assay [18] is Glucocorticoid receptor (Homo sapiens) (UniProt P04150). The assay can be described thus: qHTS assay to identify small molecule agonists of the glucocorticoid receptor (GR) signaling pathway (AID 720691; active = well fitted activation curve with a large enough effect in the signal ratio in the repeat runs, not every such curve was filed as active; the % refers to the signal ratio). As to conditions: GR-bla HeLa, beta-lactamase reporter ratio, 18 h; activation: at 62.4 µM (top of the series). The procedure, abridged: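 Steps: seed GR-bla HeLa cells, incubate 4 h at 37 C/5% CO2; pin-transfer DMSO-dissolved compounds; incubate 18 h at 37 C; add LiveBLAzer B/G FRET substrate; after 2 h at room temperature, measure fluorescence.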
Glucocorticoid receptor (Homo sapiens), sequence (P04150 whole entry, looked up): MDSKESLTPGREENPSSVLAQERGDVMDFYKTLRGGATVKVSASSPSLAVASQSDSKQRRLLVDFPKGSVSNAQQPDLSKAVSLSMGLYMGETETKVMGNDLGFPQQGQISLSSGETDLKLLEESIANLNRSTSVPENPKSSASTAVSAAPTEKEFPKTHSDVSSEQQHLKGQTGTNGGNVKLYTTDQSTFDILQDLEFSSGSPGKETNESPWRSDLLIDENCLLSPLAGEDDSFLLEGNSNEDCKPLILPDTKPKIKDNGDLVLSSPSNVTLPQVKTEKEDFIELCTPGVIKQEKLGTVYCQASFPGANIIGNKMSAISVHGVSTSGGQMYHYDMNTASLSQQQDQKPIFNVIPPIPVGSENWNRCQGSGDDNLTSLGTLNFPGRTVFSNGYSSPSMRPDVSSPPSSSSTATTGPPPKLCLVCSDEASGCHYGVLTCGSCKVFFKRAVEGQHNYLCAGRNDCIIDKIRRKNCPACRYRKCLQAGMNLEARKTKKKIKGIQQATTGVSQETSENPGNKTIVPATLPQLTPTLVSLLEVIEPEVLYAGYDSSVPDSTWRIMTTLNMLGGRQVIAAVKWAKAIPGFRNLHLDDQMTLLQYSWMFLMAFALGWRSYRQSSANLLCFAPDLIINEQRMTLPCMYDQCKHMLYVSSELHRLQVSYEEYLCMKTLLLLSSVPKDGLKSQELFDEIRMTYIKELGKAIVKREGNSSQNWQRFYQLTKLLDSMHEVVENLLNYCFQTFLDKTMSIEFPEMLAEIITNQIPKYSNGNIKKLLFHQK

Assay [19] shares this target. The assay can be described thus: qHTS assay to identify small molecule antagonists of the glucocorticoid receptor (GR) signaling pathway (AID 720692; active = well fitted inhibition curve with a large enough effect in the signal ratio in the repeat runs, not every such curve was filed as active; the % refers to the signal ratio). The procedure, abridged:
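Antagonism was scored as loss of dexamethasone-driven (5 nM final) reporter signal in HeLa cells bearing a glucocorticoid response element–beta-lactamase construct, after 18 h compound exposure at 37 C and 2 h FRET substrate loading.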

Assay [20] is described as follows: qHTS assay for small molecule agonists of the p53 signaling pathway (AID 651631; calls by dose curve; note: nearly all actives have a fitted effect of over 15% in size; note: potency is the fitted concentration of half-maximal effect). The procedure, abridged:
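Agonist mode screen using a stably integrated beta-lactamase gene under p53 response elements in HCT-116 cells. Compound exposure lasts 16 h at 37 °C; fluorescence intensity is measured following 2 h FRET substrate loading.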

`CCCN(CCc1cccs1)[C@H]1CCc2c(O)cccc2C1`: the Potency result in [1], in assay [2], in assay [3], in assay [4], in assay [6] and in assay [7] was “inactive” in each case. In addition, the Potency entry in assay [8], in assay [9], in [10], in assay [11], in [12] and in assay [13] was “inactive” throughout. Moreover, the Potency entry in [14], in assay [15], in [16], in assay [17], in assay [18] and in assay [19] was “inactive” in each case. Further, the Potency in assay [5] was 24.8 µM (active).
Take `CCCCCCOc1ccc(O)cc1`: the Potency in assay [20] was 24.3 µM (active). In addition, the Potency result in assay [2], in assay [3], in assay [6], in [7], in [8] and in assay [9] was “inactive” throughout. The Potency entry in assay [10], in [11], in assay [12], in assay [13], in assay [16] and in assay [17] was “inactive” each time.
For the molecule `CC(COC(=O)c1ccccc1)OC(=O)c1ccccc1` (stereo not given), the Potency entry in assay [20], in assay [1], in assay [2], in assay [3], in [4] and in assay [6] was “inactive” each time. Further, the Potency result in assay [8], in assay [9], in [10], in assay [11], in [12] and in assay [13] was “inactive” in each case. Moreover, the Potency entry in assay [14], in assay [15], in assay [16] and in [17] was “inactive” each time.
`O=S(=O)(O)CCCN1CCOCC1`: the Potency entry in [20], in assay [1], in [2], in assay [3], in assay [4] and in assay [6] was “inactive” throughout. For the same molecule, the Potency result in assay [7], in [8], in [9], in [10], in assay [11] and in assay [12] was “inactive” in each case. The Potency entry in [15], in [16], in [17] and in [19] was “inactive” each time.
Consider `O=C(c1ccccc1)c1cc(Cl)ccc1O`, for which the Potency entry in [20], in [1], in assay [2], in assay [3], in assay [4] and in [6] was “inactive” throughout. Also, the Potency result in assay [7], in assay [8], in assay [9], in assay [10], in assay [11] and in assay [12] was “inactive” throughout. The Potency entry in [13], in assay [14], in assay [15], in [16], in assay [17] and in [19] was “inactive” throughout. Further, in [5], the Potency was 25.9 µM (active).
Consider `COC(=O)CC#N`, for which the Potency entry in assay [20], in [1], in assay [2], in [3], in [4] and in [5] was “inactive” throughout. Besides, the Potency result in [6], in assay [7], in assay [8], in [9], in [10] and in assay [11] was “inactive” each time. In addition, the Potency result in assay [12], in assay [13], in assay [14], in assay [15], in assay [16] and in assay [17] was “inactive” throughout.
On to `CCCCCCCC/C=C\CCCCCCCC(=O)OCCOC(=O)CCCCCCC/C=C\CCCCCCCC`, for which the Potency entry in [20], in assay [1], in assay [2], in assay [3], in assay [4] and in assay [6] was “inactive” in each case. Moreover, the Potency result in [8], in assay [9], in [10], in assay [11], in [12] and in [13] was “inactive” throughout. The Potency entry in assay [14], in assay [15], in assay [16] and in assay [17] was “inactive” throughout. In assay [5], the Potency was 79.8 µM (active).
With `CCCCCCCCCC(=O)N(C)C`, the Potency result in assay [20], in assay [1], in [2], in [3], in [4] and in assay [6] was “inactive” each time. The Potency result in assay [7], in [8], in [9], in assay [10], in assay [11] and in assay [12] was “inactive” each time. The Potency entry in assay [14], in [15], in [16], in assay [17] and in assay [19] was “inactive” throughout.
